# Compound activity from PubChem.
# The full list was thinned out, with hits kept by preference.
# Sa growth inh – S. aureus growth inhibition. S. aureus RN4220 growth, OD600, 20 h, 42 °C; hits give low values. relative growth, % (concentration not given with the values). 170,000 tested, 0.53% active;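 active = relative growth at most 50% at the other temperature and 20+ points below 30 °C, or under 10% at both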
# HCMV NEC inh – inhibitors of HCMV UL50-UL53 nuclear egress complex interaction. HTRF UL50-UL53 interaction, normalized percent inhibition. inhibition, % (test concentration not listed). 190,000 tested, 0.15% active; in the data active = inhibition above about 27%, passing the limit was not always enough
# S aureus helic – blocks Staphylococcus aureus DNA helicase | purified S. aureus helicase, fluorescence unwinding assay | inhibition, % (no concentration beside the values) | 120,000 tested, 0.05% active; in the data active = inhibition above about 25%, passing the limit was not always enough;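 also: 0% = mean of negative control wells and 100% = mean of positive control wells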
# Starred values were filed as active, the others as inactive; x = no result given.
SMILES,Sa growth inh,HCMV NEC inh,S aureus helic
Oc1c(C(c2ccncc2)N2CCCC2)ccc2cccnc12 (stereo unspecified),66,x,-2
CCN(CC)S(=O)(=O)c1ccc(C(=O)N2N=C3/C(=C/c4cccs4)CCCC3C2c2cccs2)cc1 (stereo unspecified),98,-12,-11
Cc1ccc(C)c(OCCCC(=O)Nc2ccc(N3CCOCC3)cc2)c1,80,92*,6
COc1ccc(NC(=O)NCCCn2c(-c3ccncc3)nc3cccnc32)cc1,x,-8,x
O=C1CC(=O)N(Cc2cccs2)C(=O)N1,98,-5,-4
CCN(CC)S(=O)(=O)c1ccc(C(=O)Nc2ncn(Cc3ccccc3)n2)cc1,94,1,3
COc1cc(C#N)ccc1OCC(=O)Nc1cccc2nsnc12,80,-36,-9
O=C(Cc1ccccc1)OCC(=O)c1cccc(C(F)(F)F)c1,108,-21,9
CCc1c(C)sc2c1CCN(Cc1ccccc1)C2c1ccccc1 (stereo unspecified),-1.1*,x,x
CCC(C)S(=O)(=O)c1oc(-c2ccc(F)cc2)nc1S(=O)(=O)c1ccc(C)cc1 (stereo unspecified),80,-15,28
O=C(OCc1ccccc1Cl)c1ccc2c(=O)n3c(nc2c1)CCC3,84,-22,14
Cc1ccc(C)c(S(=O)(=O)N/N=C/c2ccc3c(c2)OCCO3)c1,77,-27,-3
CNc1nc2ccccc2[nH]1,108,0,-26
CCCn1cnc2cc(NCc3ccncc3)ccc21,79,x,10
O=C1OC(c2ccccc2)=C/C1=C/c1ccc(Cl)cc1,100,x,15
CC(C)C1O/C(=N\C(=O)Nc2ccc(Cl)c(Cl)c2)NC1=O (stereo unspecified),0.5*,-15,-3
N#Cc1ccc(CSc2nc3ccc(Cl)cc3[nH]2)cc1,65,-8,6
N#CSc1sc(N)nc1-c1ccccc1,0.1*,0,19
Nc1nc(SCCc2ccccc2)n[nH]1,103,2,12
CN(C)CCCNCc1ccco1,101,-9,5
CNC1CCCN(c2c(F)cc3c(=O)c(C(=O)O)cn(C4CC4)c3c2OC)C1 (stereo unspecified),x,-10,x
CCOc1ccc(N2C(=O)N(Cc3cccc(OC)c3)C3CS(=O)(=O)CC32)cc1 (stereo unspecified),x,0,x
CN(C)c1ccc(-c2cc(-c3ccccc3)c(C#N)c(N)n2)cc1,68,9,-7
Cc1ccc(O)c(C=Nc2cc(C)on2)c1,114,-9,x
COc1cc(C=C2C(=O)NC(=O)NC2=O)cc(Cl)c1OCc1ccccc1Cl,x,4,x
SMILES,Sa growth inh,HCMV NEC inh,S aureus helic
Cc1cc(C(=O)NCc2csc(-c3cccs3)n2)no1,107,-39,x
COc1ccc(CNc2cc(C)nc3ccc(OC)cc23)cc1,75,-2,-11
O=C(Nc1cc(Cl)cc(Cl)c1)C1CC1,79,2,x
CCC1(CC)Cc2ccccc2C(C2=C(O)CCCC2=O)=N1,88,12,20
O=C(CSc1nc(-c2cccc(Cl)c2)nc2cc(=O)[nH]n12)Nc1ccccc1,89,x,x
CCc1ccc2nc(Nc3nc4ccccc4c(=O)[nH]3)nc(C)c2c1,103,x,-1
Nc1ccc(-c2csnn2)cc1,102,0,x
CCS(=O)(=O)c1ncc(Cl)c(C(=O)N2CCN(c3cccc(Cl)c3)CC2)n1,7.0*,-1,x
Nc1nnc2cc(C(=O)c3cc(F)ccc3O)cnn12,78,-10,-8
Nc1cccc(-c2ncon2)c1,162,83*,x
COc1cc(/C=N/c2c(-c3ccc(O)c(OC)c3)nc3ccccn23)ccc1O,90,-51,14
CN(C)CCn1nnnc1SCC1=C(C(=O)O)N2C(=O)[C@@H](NC(=O)Cc3csc(N)n3)[C@H]2SC1,x,0,x
Cc1cc(C(=O)Nc2ccc(Cl)cc2)c2c(C)nn(-c3ccccc3)c2n1,105,x,x
CC(C)(CO)NC(=O)c1cc(-c2ccc(Cl)cc2Cl)on1,81,6,-4
CCN(Cc1ccccc1)C(=O)Nc1c[nH]c2ccccc12,3.6*,-60,-13
CCCCN(CC)S(=O)(=O)c1ccc(C(=O)Nc2nnc(COC)o2)cc1,-0.5*,-26,-3
O=C1CSCC(=O)N1c1ccc(-n2nc(C(F)(F)F)cc2C(F)(F)F)cc1,102,1,x
O=C(Nc1ccc(OC(F)(F)F)cc1)Oc1ccccc1N1CCOCC1,3.7*,27,x
CC(C)(CNC(=O)Nc1ccc(Cl)c(Cl)c1)N1CCOCC1,-0.6*,0,12
Cc1cc(N=NC(=O)c2ccccc2)ccc1O,0.6*,-40,22
O=C(CSc1nc(-c2ccccc2F)nc2cc(=O)[nH]n12)Nc1cccc(C(F)(F)F)c1,2.8*,x,x
Cc1ccc(NC(=O)CS(=O)CC(=O)Nc2ccc(N3CCOCC3)cc2)cc1Cl (stereo unspecified),79,-7,-1
Cc1cc(NS(=O)(=O)c2ccc(NS(=O)(=O)CC34CCC(CC3=O)C4(C)C)cc2)no1 (stereo unspecified),49*,-15,-5
CCCCc1ccc(NC(=O)COC(=O)c2ccc(Cl)nc2)cc1,100,17,-8
CSCc1nnc(NC(=O)c2ccc(S(=O)(=O)N(C)Cc3ccccc3)cc2)o1,2.4*,-33,6
SMILES,Sa growth inh,HCMV NEC inh,S aureus helic
COc1ccc(CCNc2nccc(=O)[nH]2)cc1OC,115,-12,0
c1ccc(-n2nnnc2OCCOc2nnnn2-c2ccccc2)cc1,97,4,16
O=C(O)c1cnc2ccccc2c1N1CCOCC1,x,-26,x
CCCCS(=O)(=O)c1oc(-c2ccc(F)cc2)nc1S(=O)(=O)c1ccc(C)cc1,4.8*,-16,x
COCC1=C(C(=O)OC(C)OC(=O)OC(C)C)N2C(=O)[C@@H](NC(=O)/C(=N/OC)c3csc(N)n3)[C@H]2SC1 (stereo partly specified),37,-45,x
C[C@H]1c2cccc(O)c2C(O)=C2C(=O)C3(O)C(O)=C(C(N)=O)C(=O)[C@@H](N(C)C)[C@@H]3[C@@H](O)[C@@H]21 (stereo partly specified),x,-20,x
Oc1ccc2ccccc2c1C=Nc1c(F)c(F)c(F)c(F)c1F,123,-25,-18
Cc1cc(C)n(-c2nc(NC(C)C)nc(NC(C)C)n2)n1,-0.4*,8,7
CS(=O)(=O)CCC(C(=O)n1nnc2ccccc21)N1C(=O)c2ccccc2C1=O (stereo unspecified),114,x,16
CCS(=O)(=O)c1ncc(Cl)c(C(=O)Nc2ccc(Cl)cc2)n1,1.8*,-23,-5
N#CC(C#N)=NNc1ccc(F)cc1C(F)(F)F,-0.7*,-20,-9
CO[C@H](C(=O)[C@@H](O)[C@@H](C)O)[C@@H]1Cc2cc3cc(O[C@H]4C[C@@H](O[C@H]5C[C@@H](O)[C@H](O)[C@@H](C)O5)[C@@H](O)[C@@H](C)O4)c(C)c(O)c3c(O)c2C(=O)[C@H]1O[C@H]1C[C@@H](O[C@H]2C[C@@H](O[C@H]3C[C@](C)(O)[C@H](O)[C@@H](C)O3)[C@H](O)[C@@H](C)O2)[C@H](O)[C@@H](C)O1,-0.2*,-44,x
CC1=C(C(=O)Nc2cc(C)ccn2)C(c2cccc(Oc3ccccc3)c2)C2=C(CCCC2=O)N1 (stereo unspecified),x,-9,x
CCCCc1ccc(Nc2cc(C)nc(-n3nc(C)cc3C)n2)cc1,22,x,x
COc1ccc(C(c2ccc3cccnc3c2O)N2CCOCC2)cc1 (stereo unspecified),8.8*,x,18
CN(CC1CCCO1)S(=O)(=O)c1ccc(C(=O)Nc2ccc3c(c2)C(=O)NC3=O)cc1 (stereo unspecified),96,-33,-9
